Paper PMC4336329 (PLoS ONE, 2015)
In all, about 310,000 compounds went through this assay and about 14,000 (4.5%) showed an effect of 50% or more. Effects have a minus sign here. This excerpt belongs to a sample that is enriched for strong results.

biological target: human ether-à-go-go-related gene (hERG) potassium channel (human, UniProt Q12809); assay: primary screen, population patch clamp on CHO cells stably expressing hERG; higher = less effect of the substance
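Note: peak tail current of the secondary pulse compared with the same well before compound.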

human ether-à-go-go-related gene (hERG) potassium channel, sequence (Q12809 whole entry, looked up): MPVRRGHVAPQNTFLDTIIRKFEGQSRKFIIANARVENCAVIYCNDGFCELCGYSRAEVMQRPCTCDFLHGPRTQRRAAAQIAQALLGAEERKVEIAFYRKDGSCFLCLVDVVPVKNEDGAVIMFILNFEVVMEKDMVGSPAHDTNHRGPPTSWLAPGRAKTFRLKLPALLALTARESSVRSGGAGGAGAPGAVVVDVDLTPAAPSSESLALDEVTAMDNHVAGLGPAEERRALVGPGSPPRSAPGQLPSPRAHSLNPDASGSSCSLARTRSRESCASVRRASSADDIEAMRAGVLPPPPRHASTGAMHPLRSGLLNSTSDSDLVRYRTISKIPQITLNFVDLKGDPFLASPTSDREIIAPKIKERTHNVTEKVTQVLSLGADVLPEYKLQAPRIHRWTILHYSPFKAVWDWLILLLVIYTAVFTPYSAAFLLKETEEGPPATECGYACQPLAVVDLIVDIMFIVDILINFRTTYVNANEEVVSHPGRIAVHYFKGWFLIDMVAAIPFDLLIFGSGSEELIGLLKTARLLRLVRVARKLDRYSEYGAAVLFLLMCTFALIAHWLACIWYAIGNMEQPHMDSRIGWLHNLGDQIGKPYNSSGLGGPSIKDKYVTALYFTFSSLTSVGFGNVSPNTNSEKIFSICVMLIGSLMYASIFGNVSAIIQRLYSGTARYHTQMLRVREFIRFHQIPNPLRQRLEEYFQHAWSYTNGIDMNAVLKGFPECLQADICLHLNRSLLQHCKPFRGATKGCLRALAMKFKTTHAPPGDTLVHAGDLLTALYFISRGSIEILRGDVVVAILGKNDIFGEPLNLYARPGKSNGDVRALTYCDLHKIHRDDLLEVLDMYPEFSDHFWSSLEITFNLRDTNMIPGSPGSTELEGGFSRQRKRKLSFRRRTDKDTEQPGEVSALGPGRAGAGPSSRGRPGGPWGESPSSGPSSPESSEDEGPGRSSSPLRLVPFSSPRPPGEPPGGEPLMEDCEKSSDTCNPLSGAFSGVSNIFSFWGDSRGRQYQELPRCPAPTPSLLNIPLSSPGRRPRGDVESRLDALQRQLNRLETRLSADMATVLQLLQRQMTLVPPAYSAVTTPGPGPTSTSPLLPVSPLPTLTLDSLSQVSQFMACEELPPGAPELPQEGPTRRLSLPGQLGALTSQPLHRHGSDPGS

First: CC(C)CN1CCN(Cc2ccc3ncccc3c2)CC1CCO (stereo not drawn)
Second: OCCC1CN(Cc2ccc3ncccc3c2)CCN1Cc1ccccc1 (stereo not drawn)
The “hERG current change (%, negative = inhibition) at 10uM” value of the first is higher: -13.2% for the first, -14.8% for the second.

First: Cc1ccc(CN2CCN(Cc3ccc4ncccc4c3)CC2CCO)cc1 (stereo not drawn)
Second: Cc1ccc(CN2CCN(Cc3cccc4nccnc34)CC2CCO)cc1 (stereo not drawn)
The “hERG current change (%, negative = inhibition) at 10uM” value of the first is higher: -58.9% for the first, -66.6% for the second.

Going from `OCCC1CN(Cc2cccc3nccnc23)CCN1Cc1ccc(F)c(F)c1` (stereo not drawn) to `OCCC1CN(Cc2cccc3nccnc23)CCN1Cc1ccc(F)cc1` (stereo not drawn), the “hERG current change (%, negative = inhibition) at 10uM” value rises from -56.4% to -30.8%.

First: CC(C)CN1CCN(Cc2cccc3nccnc23)CC1CCO (stereo not drawn)
Second: CC(C)=CCN1CCN(Cc2cccc3nccnc23)CC1CCO (stereo not drawn)
The “hERG current change (%, negative = inhibition) at 10uM” value of the first is higher: -8.4% for the first, -8.42% for the second.

Going from `OCCC1CN(Cc2ccon2)CCN1Cc1ccc(F)c(F)c1` (stereo not drawn) to `CN1CCN(S(=O)(=O)c2cccc(C(=O)N(Cc3nnc(-c4ccc(Cl)cc4)o3)C3CC3)c2)CC1`, the “hERG current change (%, negative = inhibition) at 10uM” value falls from -13.9% to -49.3%.

Compared with `COc1ccccc1N1CCN(C(=O)CSc2nc(N)cc(=O)[nH]2)CC1`, `COc1ccc(Cl)cc1C(=O)N1CCN=C1SC` is higher in “hERG current change (%, negative = inhibition) at 10uM” value: 6.2% for the first, 21.3% for the second.

Going from `Cc1ccc(-n2c(O)c(C=NCCCn3ccnc3)c(=O)[nH]c2=O)cc1` to `COc1ccccc1C(CNC(=O)c1cccc(S(=O)(=O)Nc2ccc(C)cc2)c1)N(C)C` (stereo not drawn), the “hERG current change (%, negative = inhibition) at 10uM” value falls from 19.6% to -8.39%.

Going from `COc1ccccc1NS(=O)(=O)c1cccc(C(=O)N/N=C/c2ccc(N3CCOCC3)cc2)c1` to `COc1ccc(C(CNC(=O)c2cccc(NS(=O)(=O)c3ccc(C)c(F)c3)c2)N2CCOCC2)cc1` (stereo not drawn), the “hERG current change (%, negative = inhibition) at 10uM” value falls from -8.32% to -9.43%.

Going from `CC(OC(=O)c1ccc(-c2ccc(O)cc2)cc1)C(=O)NC1CCCCC1C` (stereo not drawn) to `COC(=O)C1=C(c2ccc(F)cc2OCc2ccccc2)C[C@@H]2CC[C@H]1N2C(=O)NC1CC1`, the “hERG current change (%, negative = inhibition) at 10uM” value falls from -6.35% to -10.4%.

Going from `COc1ccccc1C(CNC(=O)c1cccc(NS(=O)(=O)c2ccc(Br)cc2)c1)N(C)C` (stereo not drawn) to `COc1ccccc1C(CNC(=O)c1cccc(NS(=O)(=O)c2ccc(C)c(F)c2)c1)N(C)C` (stereo not drawn), the “hERG current change (%, negative = inhibition) at 10uM” value rises from -51.7% to -42.5%.

Compared with `COc1ccc(C(CNC(=O)c2cccc(NS(=O)(=O)c3ccccc3)c2)N(C)C)cc1` (stereo not drawn), `CCOc1ccc(S(=O)(=O)Nc2cccc(C(=O)NCC(c3ccccc3)N(C)C)c2)cc1` (stereo not drawn) is higher in “hERG current change (%, negative = inhibition) at 10uM” value: -46.4% for the first, -12% for the second.

Going from `COc1ccc(C(CNC(=O)c2ccc(NS(=O)(=O)c3ccc(F)c(C)c3)cc2)N(C)C)cc1` (stereo not drawn) to `COc1ccc(C(CNC(=O)c2cccc(NS(=O)(=O)c3ccc(C)c(F)c3)c2)N(C)C)cc1` (stereo not drawn), the “hERG current change (%, negative = inhibition) at 10uM” value falls from -25.8% to -62.6%.

Going from `COc1ccc(C(CNC(=O)c2cccc(NS(=O)(=O)c3ccc(Br)cc3)c2)N(C)C)cc1` (stereo not drawn) to `Cc1ccc(S(=O)(=O)Nc2cccc(C(=O)NCC(c3ccccc3)N(C)C)c2)cc1F` (stereo not drawn), the “hERG current change (%, negative = inhibition) at 10uM” value rises from -61.5% to -45.8%.

Going from `Cc1ccc(S(=O)(=O)Nc2cccc(C(=O)NCC(c3ccco3)N3CCCC3)c2)cc1F` (stereo not drawn) to `COc1ccc(C(CNC(=O)c2cccc(NS(=O)(=O)c3ccc(C)c(F)c3)c2)N2CCCC2)cc1` (stereo not drawn), the “hERG current change (%, negative = inhibition) at 10uM” value falls from -38.5% to -64%.

First: CCOC(=O)CN1C(=O)C(O)=C(C(C)=O)C1c1ccccc1 (stereo not drawn)
Second: CCOc1ccc(NC(=O)c2ccccc2NC(=O)c2cccnc2)cc1
The “hERG current change (%, negative = inhibition) at 10uM” value of the first is higher: 11.3% for the first, 7.52% for the second.

First: Cc1c(-c2ccccc2)nc2ccccc2c1C(=O)Oc1ccc([N+](=O)[O-])cc1
Second: COC(=O)C1=C(c2ccc(F)cc2OCc2ccccc2)C[C@@H]2CC[C@H]1N2C(=O)NCc1ccc(F)cc1
The “hERG current change (%, negative = inhibition) at 10uM” value of the first is lower: -21.6% for the first, -5.76% for the second.

Going from `COc1ccc(C(=O)OCCNC(=O)c2c(Cl)nc3ccccn23)cc1.Cl` to `CC(=O)C(=Nc1ccccc1Cl)NNc1ccc(Cl)cc1`, the “hERG current change (%, negative = inhibition) at 10uM” value rises from -6.58% to 17.3%.

Compared with `Nc1cccc(-c2cc3ccccc3oc2=O)c1`, `COc1c(C)cc(C(=O)C2CCCN(C(=O)c3cc(C)nc(C)n3)C2)cc1C` (stereo not drawn) is higher in “hERG current change (%, negative = inhibition) at 10uM” value: 6.38% for the first, 7.89% for the second.
